{"source": "PubChem BioAssay AID651610", "about": "(Broad Institute, 2012)", "note": "In all, about 360,000 compounds went through this assay and about 3,900 (1.1%) were called active. This is one part of a sample in which actives are shown more often than they occur.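 Rule for the calls: active = mean replicate inhibition score of at least 50 and every replicate individually at or above 50; inconclusive = only one of the two criteria met; inactive = mean below 50 and not all replicates reaching 50.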"}
{"assay": "inhibitors of HIV-1 Env-driven cell-cell fusion, primary screen, HeLa-JRFL effector, CEM21 target cells, luciferase (AID 651610);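 note: 0% = plate neutral controls and 100% = maraviroc near 300 nM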", "settings": "stronger effect = higher value; at 16.7 µM unless noted"}
{"molecule": "COc1cc(/C=C(/NC(=O)c2ccc(Cl)cc2Cl)C(=O)O)cc(OC)c1OC", "inhibition": "4.88% [at 12.3 µM] (inactive)"}
{"molecule": "CCOC(=O)c1c(C)[nH]c(C)c1S(=O)(=O)NCCCc1ccco1", "inhibition": "-4.62% [at 12.3 µM] (inactive)"}
{"molecule": "CC(Nc1ccc([N+](=O)[O-])cc1[N+](=O)[O-])c1ccccc1", "note": "(stereo not given)", "inhibition": "-0.676% [at 12.3 µM] (inactive)"}
{"molecule": "N#C[C@@H]1[C@@H](c2ccc(-c3ccccc3F)cc2)[C@@H](CO)N1C(=O)C1CC1", "inhibition": "-18.6% (inactive)"}
{"molecule": "C[C@H](CO)N1C[C@H](C)[C@@H](CN(C)S(=O)(=O)c2ccccc2)Oc2ccc(NC(=O)Nc3ccc(F)cc3)cc2CC1=O", "inhibition": "-10.6% (inactive)"}
{"molecule": "CC(C)NC(=O)Nc1ccc2c(c1)C(=O)N([C@H](C)CO)C[C@H](C)[C@@H](CN(C)C(=O)CCCN(C)C)OCCCC[C@@H](C)O2", "inhibition": "2.66% (inactive)"}
{"molecule": "O=C(C[C@H]1C=C[C@@H](NS(=O)(=O)c2ccc(F)cc2)[C@@H](CO)O1)NC1CCC1", "inhibition": "11.3% (inactive)"}
{"molecule": "COc1ccccc1NC(=O)N[C@H]1CC[C@@H](CCn2cc(C3(O)CCCC3)nn2)O[C@@H]1CO", "inhibition": "-2.19% (inactive)"}
{"molecule": "CNC[C@H]1Oc2ncc(-c3ccccc3F)cc2C(=O)N([C@H](C)CO)C[C@H]1C", "inhibition": "10.5% (inactive)"}
{"molecule": "CCCCCCCCN1C(=O)[C@@H](CC(=O)NCCCC)C[C@@]2(C(=O)OC)C1=C[C@H](C(C)(C)C)O[C@@H]2C", "inhibition": "39.6% [at 12.3 µM] (inactive)"}
{"molecule": "CC1CCN(C(=O)c2ncn3c2C(=O)N[C@@H](C)C3)CC1", "inhibition": "131% [at 12.3 µM] (active)"}
{"molecule": "CCOC(=O)N1CCN(C(=O)c2nn(-c3ccc(C)cc3)c(=O)c3c2c2ccccc2n3C)CC1", "inhibition": "-11% [at 12.3 µM] (inactive)"}
{"molecule": "NC(=O)CSc1nnc(NC(=O)c2ccc(Br)o2)s1", "inhibition": "-7.67% [at 12.3 µM] (inactive)"}
{"molecule": "Cc1noc(C)c1NC(=O)N(C)C[C@H]1Oc2ccc(NC(=O)Cn3cnnn3)cc2CC(=O)N([C@H](C)CO)C[C@@H]1C", "inhibition": "-12.7% (inactive)"}
{"molecule": "C[C@H](CO)N1C[C@H](C)[C@@H](CN(C)C(=O)c2ccccc2)OCCCC[C@H](C)Oc2ccc(NC(=O)c3ccccc3)cc2C1=O", "inhibition": "-52.7% (inactive)"}
{"molecule": "CCCCNC(=O)N(O)C1N(/N=C/c2ccccc2O)C(=S)SC1(C)C", "note": "(stereo not given)", "inhibition": "89.7% [at 12.3 µM] (active)"}
{"molecule": "CCN(CC)CCCN=Cc1c(O)n(-c2ccc(C)cc2)c(=O)c2ccccc12", "inhibition": "-12.6% [at 12.3 µM] (inactive)"}
{"molecule": "O=C(Nc1ccc(N2CCN(C(=O)c3ccccc3)CC2)c(Cl)c1)c1ncn[nH]1", "inhibition": "5.87% [at 12.3 µM] (inactive)"}
{"molecule": "CCOc1cc(/C=C(/C#N)c2ccc(Cl)cc2)cc(Cl)c1OCC(=O)O", "inhibition": "58% [at 12.3 µM] (active)"}
{"molecule": "O=C(Nc1ccn(CCCNCc2ccc3[nH]ccc3c2)c(=O)n1)OCc1ccccc1", "inhibition": "1.22% [at 12.3 µM] (inactive)"}
{"molecule": "Cc1ccc(CN2CC(C(=O)N3CCN(S(=O)(=O)c4ccccc4)CC3)CC2=O)cc1", "note": "(stereo not given)", "inhibition": "64.5% [at 12.3 µM] (active)"}
{"molecule": "COc1cccc(CNCCc2c[nH]c3ccccc23)c1OCc1ccccc1F", "inhibition": "79.1% [at 12.3 µM] (active)"}
{"molecule": "CNC[C@@H]1Oc2c(NC(=O)C3CCOCC3)cccc2C(=O)N([C@@H](C)CO)C[C@H]1C", "inhibition": "-14.2% (inactive)"}
{"molecule": "CN(C)c1nc(-c2cccnc2)nc(-c2ccc(Cl)cc2)c1C#N", "inhibition": "-27.7% [at 12.3 µM] (inactive)"}
{"molecule": "COc1ccc(C(CNC(=O)c2cccc(NS(=O)(=O)c3ccc(C)c(F)c3)c2)N2CCCC2)cc1", "note": "(stereo not given)", "inhibition": "-23.5% [at 12.3 µM] (inactive)"}
{"molecule": "COc1cccc(-c2nc(CS(=O)(=O)CC(=O)NCCc3ccc(OC)c(OC)c3)c(C)o2)c1", "inhibition": "28.2% [at 12.3 µM] (inactive)"}
{"molecule": "CO[C@@H]1CN(C)C(=O)c2cc(NC(=O)C3CCOCC3)ccc2OC[C@H](C)N(C)C[C@H]1C", "inhibition": "0.584% (inactive)"}
{"molecule": "CCCC(=O)Nc1ccc(C(=O)N/N=C/c2ccc[nH]2)cc1", "inhibition": "66.2% [at 12.3 µM] (active)"}
{"molecule": "Fc1ccc(N2N=C(c3cccs3)CC2c2ccco2)c(F)c1", "note": "(stereo not given)", "inhibition": "55.9% [at 12.3 µM] (active)"}
{"molecule": "Cc1noc(C)c1S(=O)(=O)Nc1ccc2c(c1)CC(=O)N([C@H](C)CO)C[C@H](C)[C@H](CN(C)S(=O)(=O)c1cn(C)cn1)O2", "inhibition": "-15.2% (inactive)"}
{"molecule": "O=C(NCC[C@H]1CC[C@@H](NC(=O)C2CCCCC2)[C@@H](CO)O1)c1ccc(F)cc1", "inhibition": "-1.25% (inactive)"}
{"molecule": "C[C@H](CO)N1C[C@H](C)[C@H](CN(C)C(=O)Nc2ccc(C(F)(F)F)cc2)OCCCC[C@H](C)Oc2ccc(NC(=O)C3CCCCC3)cc2C1=O", "inhibition": "9.61% (inactive)"}
{"molecule": "C[C@@H]1CN([C@@H](C)CO)C(=O)c2cc(NC(=O)C3CCCCC3)ccc2O[C@@H](C)CCCCO[C@@H]1CN(C)Cc1ccc(C(=O)O)cc1", "inhibition": "10.8% (inactive)"}
{"molecule": "COc1ccc(C(CNC(=O)c2ccc(NS(=O)(=O)c3ccc(F)c(C)c3)cc2)N(C)C)cc1", "note": "(stereo not given)", "inhibition": "-1.84% [at 12.3 µM] (inactive)"}
{"molecule": "Cc1cc(C)cc(N2C(=O)CSC2c2cccc([N+](=O)[O-])c2)c1", "note": "(stereo not given)", "inhibition": "-6.42% (inactive)"}
{"molecule": "COc1ccc(NC(=O)Nc2ccc3c(c2)C(=O)N([C@@H](C)CO)C[C@H](C)[C@H](CN(C)S(=O)(=O)c2ccccc2)OCCCC[C@@H](C)O3)cc1", "inhibition": "-1.8% (inactive)"}
{"molecule": "Cc1noc(C)c1S(=O)(=O)Nc1cc(C(F)(F)F)ccc1N1CCOCC1", "inhibition": "22.4% [at 12.3 µM] (inactive)"}
{"molecule": "O=C(NC(Nc1nc2ccc([N+](=O)[O-])cc2s1)(C(F)(F)F)C(F)(F)F)c1ccccc1", "inhibition": "81.1% [at 12.3 µM] (active)"}
{"molecule": "COC(=O)c1ccccc1NC(=O)CSc1n[nH]c(-c2ccncc2)n1", "inhibition": "9.97% [at 12.3 µM] (inactive)"}
{"molecule": "CCN1C(=O)[C@@H]2[C@@H](c3ccc(-c4ccc(OC)cc4)c(OC)c3)N3CCC[C@@]3(C(=O)OC)[C@@H]2C1=O", "inhibition": "-5% [at 12.3 µM] (inactive)"}
{"molecule": "COc1cccc2c1C(=O)c1c(O)c3c(c(O)c1C2=O)CC(O)(C(C)=NNC(=O)c1ccc(Cl)c(Cl)c1)CC3OC1CC(N)C(O)C(C)O1", "note": "(stereo not given)", "inhibition": "86% [at 12.3 µM] (active)"}
{"molecule": "Cc1cccc(-n2c(=O)c3c(C)c(C)sc3n(CC(N)=O)c2=O)c1", "inhibition": "16% [at 12.3 µM] (inactive)"}
{"molecule": "Cc1ccc(-c2cn3cc(C)ccc3n2)cc1", "inhibition": "60.5% [at 12.3 µM] (active)"}
{"molecule": "C=CC1=CCN(S(=O)(=O)C(C)(C)C)[C@@H]1CCO", "inhibition": "21.3% [at 12.3 µM] (inactive)"}
{"molecule": "O=C(CN1CCOCC1)Nc1ccc(NC(=O)CN2CCOCC2)c(Cl)c1", "inhibition": "-13.8% [at 12.3 µM] (inactive)"}
